Experimental data from PubChem BioAssay (EPA / NIEHS).
Active and inactive are the calls of the source. The calls were made as follows: active = hit-call score of the fitted dose curve at least 0.9, where 1 is the maximum; inactive = score below 0.9.

Columns and labels:
Conditions in all cases: mRNA level, 48 h; actives raise or lower the signal
[1] = read-out: Early growth response protein 1 (EGR1) transcription factor, EGR1 (gene 1958); assay: LTEA_HepaRG_EGR1: Life Technologies and Expression Analysis (LTEA) Assay for Early growth response protein 1 (EGR1) transcription factor using HepaRG (AID 2283490)
Procedure, shortened: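 HepaRG, 48 h exposure, 8-pt half-log series from 100 uM, 0.5% DMSO vehicle; EGR1 transcript by TaqMan qRT-PCR (Fluidigm array), housekeeping-normalized; bidirectional fit relative to DMSO baseline.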

[2] = read-out: Ezrin (EZR), EZR (gene 7430); assay: LTEA_HepaRG_EZR: Life Technologies and Expression Analysis (LTEA) Assay for Ezrin (EZR) using HepaRG (AID 2283491)
Procedure, shortened: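 EZR transcript levels came from Fluidigm qRT-PCR and were normalized to three housekeeping genes after 48 h chemical exposure of HepaRG cells. Dosing used an 8-point half-log series with a 100 uM top concentration in 0.5% DMSO, tested in duplicate; both directions were fitted versus vehicle.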

[3] = read-out: Cytochrome P450 3A7 (Homo sapiens) (UniProt P24462); assay: LTEA_HepaRG_CYP3A7: Life Technologies and Expression Analysis (LTEA) Assay for CYP3A7 using HepaRG (AID 2283492)
Procedure, shortened: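 Differentiated HepaRG cells in serum-free induction medium exposed 48 h in duplicate to 8-point half-log series from 100 uM top in 0.5% DMSO. CYP3A7 mRNA by qRT-PCR, normalized to ACTB/GAPDH/POLR2A, bidirectional fit versus DMSO.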

[4] = read-out: CYP3A5 (gene 1577); assay: LTEA_HepaRG_CYP3A5: Life Technologies and Expression Analysis (LTEA) Assay for CYP3A5 using HepaRG (AID 2283493)
Procedure, shortened: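 Human HepaRG hepatic cells receive 48 h chemical treatment at eight concentrations (half-log steps from 100 uM) in 0.5% DMSO. Expression of CYP3A5 is quantified by Fluidigm qRT-PCR and normalized to three reference genes.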

[5] = read-out: Fatty Acid-Binding Protein 1 (FABP1), FABP1 (gene 2168); assay: LTEA_HepaRG_FABP1: Life Technologies and Expression Analysis (LTEA) Assay for Fatty Acid-Binding Protein 1 (FABP1) using HepaRG (AID 2283494)
Procedure, shortened: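 qRT-PCR readout of FABP1 transcript (normalized to three housekeeping genes) after 48 h chemical exposure of HepaRG cells; eight concentrations, half-log steps, max 100 uM, 0.5% DMSO vehicle; gain or loss fitted relative to DMSO baseline.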

[6] = read-out: Cytochrome P450 4A22 (Homo sapiens) (UniProt Q5TCH4); assay: LTEA_HepaRG_CYP4A22: Life Technologies and Expression Analysis (LTEA) Assay for Cytochrome P450 4A22 (CYP4A22) using HepaRG (AID 2283495)
Procedure, shortened: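 Differentiated HepaRG cells in serum-free induction medium exposed 48 h in duplicate to eight half-log concentrations up to 100 uM in 0.5% DMSO. CYP4A22 mRNA quantified by TaqMan qRT-PCR, normalized to ACTB, GAPDH and POLR2A; bidirectional fit versus DMSO.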

[7] = read-out: Glutathione S-Transferase (GSTA2), GSTA2 (gene 2939); assay: LTEA_HepaRG_GSTA2: Life Technologies and Expression Analysis (LTEA) Assay for Glutathione S-Transferase (GSTA2) using HepaRG (AID 2283497)
Procedure, shortened: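 qRT-PCR readout of GSTA2 transcript, normalized to three housekeeping genes, fitted bidirectionally against 0.5% DMSO baseline. Differentiated HepaRG cells received compound for 48 h at 8 concentrations (top 100 uM, half-log steps).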

[8] = read-out: Glutamate-cysteine ligase catalytic (GCLC), GCLC (gene 2729); assay: LTEA_HepaRG_GCLC: Life Technologies and Expression Analysis (LTEA) Assay for Glutamate-cysteine ligase catalytic (GCLC) using HepaRG (AID 2283498)
Procedure, shortened: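 HepaRG, 48 h exposure, 8-pt half-log series from 100 uM, 0.5% DMSO vehicle; TaqMan qRT-PCR for GCLC mRNA, housekeeping-normalized; bidirectional curve fit vs DMSO baseline.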

[9] = read-out: growth arrest and DNA damage 45 (GADD45G), GADD45G (gene 10912); assay: LTEA_HepaRG_GADD45G: Life Technologies and Expression Analysis (LTEA) Assay for growth arrest and DNA damage 45 (GADD45G) using HepaRG (AID 2283499)
Procedure, shortened: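 Differentiated human HepaRG cells, 48 h post-plating, exposed 48 h in serum-free induction medium to 8 half-log concentrations (top 100 uM, 0.5% DMSO) in duplicate. GADD45G mRNA measured by Fluidigm TaqMan qRT-PCR, normalized to ACTB, GAPDH, POLR2A; bidirectional fit versus DMSO.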

[10] = read-out: Glutamate-cysteine ligase regulatory (GCLM), GCLM (gene 2730); assay: LTEA_HepaRG_GCLM: Life Technologies and Expression Analysis (LTEA) Assay for Glutamate-cysteine ligase regulatory (GCLM) using HepaRG (AID 2283500)
Procedure, shortened: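 Endpoint is GCLM transcript level by qRT-PCR, normalized to three housekeeping genes, after 48 h chemical exposure of human HepaRG cells (0.5% DMSO vehicle, top 100 uM, half-log dilutions). Fitting was bidirectional relative to DMSO.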

[11] = read-out: Glutathione S-transferase M3 (GSTM3), GSTM3 (gene 2947); assay: LTEA_HepaRG_GSTM3: Life Technologies and Expression Analysis (LTEA) Assay for Glutathione S-transferase M3 (GSTM3) using HepaRG (AID 2283501)
Procedure, shortened: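 Differentiated human HepaRG cells were exposed in duplicate for 48 h in serum-free induction medium, 8 points from 100 uM top in half-log steps, 0.5% DMSO. GSTM3 mRNA was measured by TaqMan qRT-PCR, normalized to ACTB, GAPDH and POLR2A; bidirectional fit versus DMSO.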

[12] = read-out: Heat shock 70 kDa protein 1 (HSPA1A), gene 3303; assay: LTEA_HepaRG_HSPA1A: Life Technologies and Expression Analysis (LTEA) Assay for Heat shock 70 kDa protein 1 (HSPA1A) using HepaRG (AID 2283502)
Procedure, shortened: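 Cells were plated and cultured for 48 h, then switched to serum-free induction medium. Chemicals were added at eight half-log concentrations up to 100 uM for 48 h. RNA was then isolated and HSPA1A measured by qRT-PCR with bidirectional curve fitting against DMSO.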

[13] = read-out: Hypoxia-inducible factor 1-alpha (Homo sapiens) (UniProt Q16665); assay: LTEA_HepaRG_HIF1A: Life Technologies and Expression Analysis (LTEA) Assay for Hypoxia-inducible factor 1 (HIF1A) Trancription factor using HepaRG (AID 2283503)
Procedure, shortened: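 HIF1A transcript level read by qRT-PCR (ACTB, GAPDH, POLR2A normalization) after 48 h chemical exposure of HepaRG cultures. Eight half-log concentrations, top 100 uM, 0.5% DMSO vehicle, duplicates; bidirectional curve fit against DMSO baseline.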

[14] = read-out: 3-Hydroxy-3-Methylglutaryl-CoA Synthase 2 (HMGCS2), HMGCS2 (gene 3158); assay: LTEA_HepaRG_HMGCS2: Life Technologies and Expression Analysis (LTEA) Assay for 3-Hydroxy-3-Methylglutaryl-CoA Synthase 2 (HMGCS2) using HepaRG (AID 2283504)
Procedure, shortened: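 Human HepaRG cells in serum-free induction medium were exposed in duplicate for 48 h to 8-point half-log series from 100 uM top in 0.5% DMSO. HMGCS2 mRNA measured by TaqMan qRT-PCR, normalised to ACTB, GAPDH, POLR2A; bidirectional fit versus DMSO.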

[15] = read-out: HGF (gene 3082); assay: LTEA_HepaRG_HGF: Life Technologies and Expression Analysis (LTEA) Assay for Hepatocyte Growth Facto (HGF) using HepaRG (AID 2283505)
Procedure, shortened: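 Differentiated HepaRG cells in serum-free induction medium exposed 48 h in duplicate, 8 half-log concentrations from 100 uM in 0.5% DMSO. HGF mRNA by qRT-PCR, normalised to ACTB, GAPDH, POLR2A; bidirectional fitting.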

[16] = read-out: Insulin Like Growth Factor 1 (IGF1), IGF1 (gene 3479); assay: LTEA_HepaRG_IGF1: Life Technologies and Expression Analysis (LTEA) Assay for Insulin Like Growth Factor 1 (IGF1) using HepaRG (AID 2283506)
Procedure, shortened: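 Cells are thawed, plated and cultured 48 h, then exposed in duplicate to chemical (highest 100 uM, half-log steps, 0.5% DMSO) for another 48 h. Total RNA is analysed by Fluidigm qRT-PCR for IGF1 expression relative to vehicle.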

[17] = read-out: Intercellular Adhesion Molecule 1 (ICAM1), ICAM1 (gene 3383); assay: LTEA_HepaRG_ICAM1: Life Technologies and Expression Analysis (LTEA) Assay for Intercellular Adhesion Molecule 1 (ICAM1) using HepaRG (AID 2283507)
Procedure, shortened: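 Differentiated human HepaRG cells in serum-free induction medium exposed 48 h in duplicate to 8 half-log concentrations (top 100 uM, 0.5% DMSO). ICAM1 mRNA quantified by TaqMan qRT-PCR, normalized to ACTB, GAPDH and POLR2A; bidirectional fitting versus DMSO.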

[18] = read-out: Insulin-like growth factor-binding protein 1 (IGFBP1), IGFBP1 (gene 3484); assay: LTEA_HepaRG_IGFBP1: Life Technologies and Expression Analysis (LTEA) Assay for Insulin-like growth factor-binding protein 1 (IGFBP1) using HepaRG (AID 2283508)
Procedure, shortened: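 HepaRG cells, plated 48 h then switched to serum-free induction medium, exposed in duplicate for 48 h to 8-point half-log series from 100 uM in 0.5% DMSO. mRNA measured by qRT-PCR, normalized to ACTB/GAPDH/POLR2A; bidirectional fit versus DMSO.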

Measured: AC50

Sequence of Cytochrome P450 3A7 (Homo sapiens) (P24462 whole entry, looked up): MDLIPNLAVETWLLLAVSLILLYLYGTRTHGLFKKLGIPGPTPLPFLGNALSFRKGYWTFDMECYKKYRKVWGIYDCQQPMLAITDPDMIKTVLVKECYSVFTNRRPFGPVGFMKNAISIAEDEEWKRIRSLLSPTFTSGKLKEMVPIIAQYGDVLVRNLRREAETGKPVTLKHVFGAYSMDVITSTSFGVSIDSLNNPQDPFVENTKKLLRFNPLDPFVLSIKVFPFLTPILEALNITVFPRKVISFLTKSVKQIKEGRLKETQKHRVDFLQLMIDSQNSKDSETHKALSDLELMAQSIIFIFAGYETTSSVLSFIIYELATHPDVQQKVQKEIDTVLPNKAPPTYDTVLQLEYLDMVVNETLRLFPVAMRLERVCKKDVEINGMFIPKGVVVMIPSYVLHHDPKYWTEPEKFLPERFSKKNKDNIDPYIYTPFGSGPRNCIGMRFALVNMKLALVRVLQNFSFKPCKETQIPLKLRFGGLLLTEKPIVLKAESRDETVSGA
Sequence of Hypoxia-inducible factor 1-alpha (Homo sapiens) (Q16665 whole entry, looked up): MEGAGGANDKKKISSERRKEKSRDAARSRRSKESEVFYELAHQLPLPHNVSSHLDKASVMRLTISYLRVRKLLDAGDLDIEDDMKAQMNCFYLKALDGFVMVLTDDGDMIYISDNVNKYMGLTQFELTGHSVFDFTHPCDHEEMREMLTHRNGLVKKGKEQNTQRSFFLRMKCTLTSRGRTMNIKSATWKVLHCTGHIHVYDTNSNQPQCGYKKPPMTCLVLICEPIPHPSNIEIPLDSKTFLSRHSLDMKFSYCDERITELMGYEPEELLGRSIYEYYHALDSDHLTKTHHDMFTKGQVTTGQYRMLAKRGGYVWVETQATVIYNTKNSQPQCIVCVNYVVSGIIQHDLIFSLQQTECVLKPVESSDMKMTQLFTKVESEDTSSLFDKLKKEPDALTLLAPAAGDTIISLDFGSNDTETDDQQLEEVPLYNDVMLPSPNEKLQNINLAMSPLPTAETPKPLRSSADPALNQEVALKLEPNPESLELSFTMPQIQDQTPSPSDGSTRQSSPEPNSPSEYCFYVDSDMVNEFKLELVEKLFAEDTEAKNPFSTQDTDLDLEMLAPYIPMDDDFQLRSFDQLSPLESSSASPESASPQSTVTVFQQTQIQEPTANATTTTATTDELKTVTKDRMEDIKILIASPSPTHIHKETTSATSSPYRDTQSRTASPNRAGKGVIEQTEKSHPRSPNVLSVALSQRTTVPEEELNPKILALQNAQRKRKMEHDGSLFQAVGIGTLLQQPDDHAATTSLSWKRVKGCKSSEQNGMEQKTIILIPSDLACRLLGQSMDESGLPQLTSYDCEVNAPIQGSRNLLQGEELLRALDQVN

Cc1c(F)c(F)c(COC(=O)C2C(/C=C(\Cl)C(F)(F)F)C2(C)C)c(F)c1F (stereo unspecified)
active: [5] 63.1 µM | [16] 69.4 µM
inactive: all other assays above

COc1ccc(C(c2ccc(OC)cc2)C(Cl)(Cl)Cl)cc1
active: [1] 73 µM | [2] 79.8 µM | [5] 65.4 µM | [6] 71.9 µM | [7] 90.3 µM | [8] 76.3 µM | [9] 56.2 µM | [10] 49.8 µM | [12] 29.8 µM | [14] 91.8 µM | [16] 56.5 µM | [18] 72.3 µM
inactive: [3] | [4] | [11] | [13] | [15] | [17]

COC(=O)C=C(C)OP(=O)(OC)OC
active: [1] 50 µM
inactive: all other assays above

CC(C)C1(C)N=C(c2nc3ccccc3cc2C(=O)O)NC1=O (stereo unspecified)
inactive: all assays above

CCCCOC(=O)c1ccccc1C(=O)OCCCC
inactive: all assays above

N#CC(CCc1ccc(Cl)cc1)(Cn1cncn1)c1ccccc1 (stereo unspecified)
active: [1] 79.3 µM | [2] 50 µM | [3] 11.7 µM | [5] 79.4 µM | [6] 40.4 µM | [7] 68 µM | [9] 40 µM | [10] 67.3 µM | [12] 79.5 µM | [13] 73.7 µM | [14] 67.9 µM | [15] 93.6 µM | [16] 50 µM | [17] 71.6 µM | [18] 74.4 µM
inactive: [4] | [8] | [11]

CCOc1cc(Oc2ccc(C(F)(F)F)cc2Cl)ccc1[N+](=O)[O-]
inactive: [1] | [2] | [4] | [8] | [9] | [11] | [12] | [13]
active: [3] 75.8 µM | [5] 30.4 µM | [6] 39.1 µM | [7] 39.9 µM | [10] 50 µM | [14] 41.9 µM | [16] 50 µM | [17] 50 µM | [18] 68.8 µM

CC(C)(C)c1ccc(CSc2cnn(C(C)(C)C)c(=O)c2Cl)cc1
inactive: [8] | [11] | [12] | [13] | [15]
active: [1] 1.12 µM | [3] 1.05 µM | [4] 2.11 µM | [5] 2.8 µM | [6] 1.74 µM | [7] 8.51 µM | [9] 2.07 µM | [10] 4.86 µM | [14] 2.38 µM | [16] 1.88 µM | [17] 2.69 µM | [18] 3.43 µM

CC1=C(C(=O)Nc2ccccc2)SCCO1
active: [5] 50 µM | [9] 61.8 µM | [14] 71.8 µM
inactive: all other assays above

CCOP(=S)(OCC)SCn1c(=O)oc2cc(Cl)ccc21
not listed: [16]
inactive: all other assays above

O=C(Nc1ccccc1)Nc1ccnc(Cl)c1
inactive: [3] | [9] | [13] | [17]
active: [1] 84.6 µM | [2] 79.5 µM | [4] 49.1 µM | [5] 71.3 µM | [6] 28.4 µM | [7] 24.9 µM | [8] 83 µM | [10] 84.8 µM | [11] 80.4 µM | [12] 84.2 µM | [14] 28.6 µM | [15] 78 µM | [16] 28.3 µM | [18] 63.4 µM

COC(=O)N(OC)c1ccccc1COc1ccn(-c2ccc(Cl)cc2)n1
inactive: [1] | [2] | [15]
active: [3] 74 µM | [4] 87 µM | [5] 80.4 µM | [6] 15.8 µM | [7] 78.7 µM | [8] 80.8 µM | [9] 79.5 µM | [10] 50 µM | [11] 80.3 µM | [12] 12 µM | [13] 50 µM | [14] 75.3 µM | [16] 68.1 µM | [17] 81.2 µM | [18] 64.3 µM

CNC(=S)S
inactive: all assays above
